Common to all, as to assay: DAPPL (digital affinity profiling via proximity ligation, sequencing); 10 mM Tris-HCl pH 7.5, 50 mM NaCl, 1 mM DTT, 4% glycerol, room temperature, 30 min; GST-TFs on glutathione beads, 16-mer random dsDNA library, 0.1% formaldehyde crosslink after washing; high values mean tight binding
The target of experiment [1] is T1, FLI1 (Homo sapiens, UniProt Q01543 1-452).
T1 sequence: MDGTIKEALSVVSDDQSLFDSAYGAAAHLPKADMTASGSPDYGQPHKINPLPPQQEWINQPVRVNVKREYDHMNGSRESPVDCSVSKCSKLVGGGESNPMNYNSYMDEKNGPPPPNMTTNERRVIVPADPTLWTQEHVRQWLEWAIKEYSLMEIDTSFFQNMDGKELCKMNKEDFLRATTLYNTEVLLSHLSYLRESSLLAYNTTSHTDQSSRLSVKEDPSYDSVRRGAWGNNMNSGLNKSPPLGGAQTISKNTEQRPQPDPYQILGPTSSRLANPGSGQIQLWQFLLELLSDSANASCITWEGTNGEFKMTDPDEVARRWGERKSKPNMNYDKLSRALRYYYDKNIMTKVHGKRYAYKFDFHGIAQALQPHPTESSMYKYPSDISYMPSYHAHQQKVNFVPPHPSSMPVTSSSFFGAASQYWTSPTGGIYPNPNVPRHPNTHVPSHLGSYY
Particulars: protein: recombinant; tags: N-terminal GST; dsDNA, one strand shown. A digest of the protocol: (§1)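 Pools were built from human transcription factors expressed in yeast as GST fusions, captured on glutathione beads and DNA-barcoded, along with a tag-only sample. Incubation with 200 nmole of a 16-mer random double-stranded DNA library lasted 30 min at room temperature in Tris/NaCl/DTT/glycerol buffer, and was followed by washing, 0.1% formaldehyde crosslinking, proximity ligation, PCR amplification and Illumina NextSeq500 sequencing. Binding signal is the quotient of each hexamer's read frequency for a factor and its frequency for the tag-only sample.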

Experiment [2] deals with T2, ELK1 (Homo sapiens, UniProt P19419 1-428).
T2 sequence: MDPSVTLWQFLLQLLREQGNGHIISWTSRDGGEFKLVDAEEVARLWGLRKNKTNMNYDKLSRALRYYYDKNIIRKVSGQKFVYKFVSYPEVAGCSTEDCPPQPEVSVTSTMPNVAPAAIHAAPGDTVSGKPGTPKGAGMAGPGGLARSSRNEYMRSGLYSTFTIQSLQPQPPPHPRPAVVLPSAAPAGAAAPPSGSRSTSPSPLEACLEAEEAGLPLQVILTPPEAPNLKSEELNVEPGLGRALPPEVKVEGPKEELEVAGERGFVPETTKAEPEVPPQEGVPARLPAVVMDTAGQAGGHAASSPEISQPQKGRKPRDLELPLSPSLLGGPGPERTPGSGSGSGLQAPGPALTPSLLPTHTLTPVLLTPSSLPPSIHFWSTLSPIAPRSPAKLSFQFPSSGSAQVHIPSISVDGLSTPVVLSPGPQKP
The note with it: protein: recombinant; tags: N-terminal GST; dsDNA, one strand shown. A digest of the protocol: as §1

Experiment [3] concerns the target T3, GABPA (Homo sapiens, UniProt Q06546 1-454).
T3 sequence: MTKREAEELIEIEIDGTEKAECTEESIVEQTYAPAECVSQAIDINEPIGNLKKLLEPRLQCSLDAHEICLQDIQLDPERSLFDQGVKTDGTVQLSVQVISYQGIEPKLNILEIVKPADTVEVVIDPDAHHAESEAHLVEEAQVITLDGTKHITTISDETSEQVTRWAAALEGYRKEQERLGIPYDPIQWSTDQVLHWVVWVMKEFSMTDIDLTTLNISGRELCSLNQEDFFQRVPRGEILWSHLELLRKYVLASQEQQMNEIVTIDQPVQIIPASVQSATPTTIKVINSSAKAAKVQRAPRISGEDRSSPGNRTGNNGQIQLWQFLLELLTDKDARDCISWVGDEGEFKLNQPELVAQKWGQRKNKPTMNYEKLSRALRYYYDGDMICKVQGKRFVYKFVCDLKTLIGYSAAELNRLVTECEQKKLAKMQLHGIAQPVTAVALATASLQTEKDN
The note with it: protein: recombinant; tags: N-terminal GST; dsDNA, one strand shown. A digest of the protocol: as §1

Experiment [4] concerns the target T4, ERG (Homo sapiens, UniProt P11308 1-479).
T4 sequence: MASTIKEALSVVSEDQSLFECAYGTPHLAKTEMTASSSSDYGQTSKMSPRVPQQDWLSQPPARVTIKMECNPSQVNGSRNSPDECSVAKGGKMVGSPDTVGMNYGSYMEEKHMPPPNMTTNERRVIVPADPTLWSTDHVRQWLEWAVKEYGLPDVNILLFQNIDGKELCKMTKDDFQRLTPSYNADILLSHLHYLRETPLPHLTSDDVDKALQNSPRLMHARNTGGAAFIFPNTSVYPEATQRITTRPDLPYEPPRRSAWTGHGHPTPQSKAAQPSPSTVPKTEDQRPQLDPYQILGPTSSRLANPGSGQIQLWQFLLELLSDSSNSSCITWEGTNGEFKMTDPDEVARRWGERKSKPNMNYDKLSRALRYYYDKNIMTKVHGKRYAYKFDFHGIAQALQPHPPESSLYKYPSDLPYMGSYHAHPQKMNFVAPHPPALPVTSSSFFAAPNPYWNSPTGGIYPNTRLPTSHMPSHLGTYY
The note with it: protein: recombinant; tags: N-terminal GST; dsDNA, one strand shown. The method, boiled down: as §1

Experiment [5] has as its target ELF1 (Homo sapiens, UniProt P32519 1-619). The note with it: protein: recombinant; tags: N-terminal GST; dsDNA, one strand shown. The method, boiled down: as §1
The target of experiment [6] is T5, EHF (Homo sapiens, UniProt Q9NZC4 1-300).
T5 sequence: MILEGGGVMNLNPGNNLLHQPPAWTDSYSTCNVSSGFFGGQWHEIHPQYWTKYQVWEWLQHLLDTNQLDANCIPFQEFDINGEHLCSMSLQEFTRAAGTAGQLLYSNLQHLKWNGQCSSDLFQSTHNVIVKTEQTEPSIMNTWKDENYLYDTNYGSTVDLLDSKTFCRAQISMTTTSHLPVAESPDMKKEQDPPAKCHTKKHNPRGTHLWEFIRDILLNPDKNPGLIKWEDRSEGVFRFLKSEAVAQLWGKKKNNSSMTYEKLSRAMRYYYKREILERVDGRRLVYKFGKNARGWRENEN
Particulars: protein: recombinant; tags: N-terminal GST; dsDNA, one strand shown. The method, boiled down: as §1

The target in experiment [7] is SPI1 (Homo sapiens, UniProt P17947 1-270). The note with it: protein: recombinant; tags: N-terminal GST; dsDNA, one strand shown. A digest of the protocol:
as §1

The target of experiment [8] is SPIB (Homo sapiens, UniProt Q01892 1-262). Particulars: protein: recombinant; tags: N-terminal GST; dsDNA, one strand shown. The method, boiled down: as §1
The target of experiment [9] is T6, ELK3 (Homo sapiens, UniProt P41970 1-407).
T6 sequence: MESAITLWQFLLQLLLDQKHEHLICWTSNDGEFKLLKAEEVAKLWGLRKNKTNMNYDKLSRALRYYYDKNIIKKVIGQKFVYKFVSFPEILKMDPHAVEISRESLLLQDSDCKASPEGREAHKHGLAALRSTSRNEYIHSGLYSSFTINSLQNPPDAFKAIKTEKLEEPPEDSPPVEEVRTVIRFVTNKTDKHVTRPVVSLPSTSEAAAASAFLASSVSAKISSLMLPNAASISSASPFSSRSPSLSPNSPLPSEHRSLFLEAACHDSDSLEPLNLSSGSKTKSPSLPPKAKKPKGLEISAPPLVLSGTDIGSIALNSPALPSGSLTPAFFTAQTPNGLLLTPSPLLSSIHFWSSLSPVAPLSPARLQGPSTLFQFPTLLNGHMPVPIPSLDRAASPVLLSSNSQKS
Particulars: protein: recombinant; tags: N-terminal GST; dsDNA, one strand shown. A digest of the protocol: as §1

The target in experiment [10] is T7, FEV (Homo sapiens, UniProt Q99581 1-238).
T7 sequence: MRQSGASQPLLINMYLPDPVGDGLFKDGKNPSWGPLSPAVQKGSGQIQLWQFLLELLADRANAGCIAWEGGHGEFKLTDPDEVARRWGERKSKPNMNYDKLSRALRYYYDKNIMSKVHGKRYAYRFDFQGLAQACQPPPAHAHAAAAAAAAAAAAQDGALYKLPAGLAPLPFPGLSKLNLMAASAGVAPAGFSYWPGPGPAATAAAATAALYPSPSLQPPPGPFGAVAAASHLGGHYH
Particulars: protein: recombinant; tags: N-terminal GST; dsDNA, one strand shown. A digest of the protocol:
as §1

Experiment [11] addresses ETV5 (Homo sapiens, UniProt P41161 1-510). Particulars: protein: recombinant; tags: N-terminal GST; dsDNA, one strand shown. The method, boiled down: as §1
Experiment [12] concerns the target HSF1 (Homo sapiens, UniProt Q00613 1-529). The note with it: protein: recombinant; tags: N-terminal GST; chain copies: 3; dsDNA, one strand shown. The method, boiled down: as §1
Experiment [13] has as its target T8, SPIC (Homo sapiens, UniProt Q8N5J4 1-248).
T8 sequence: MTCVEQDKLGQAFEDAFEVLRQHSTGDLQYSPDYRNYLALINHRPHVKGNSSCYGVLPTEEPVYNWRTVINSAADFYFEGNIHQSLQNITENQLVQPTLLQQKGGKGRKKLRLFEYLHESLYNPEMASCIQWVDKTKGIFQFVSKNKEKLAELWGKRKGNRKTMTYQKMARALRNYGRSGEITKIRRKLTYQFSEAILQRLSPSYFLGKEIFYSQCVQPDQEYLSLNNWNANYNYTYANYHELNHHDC
Particulars: protein: recombinant; tags: N-terminal GST; dsDNA, one strand shown. A digest of the protocol:
as §1

Experiment [14] deals with ELF4 (Homo sapiens, UniProt Q99607 1-663). The note with it: protein: recombinant; tags: N-terminal GST; dsDNA, one strand shown. The method, boiled down:
as §1

Experiment [15] deals with T9, ELK4 (Homo sapiens, UniProt P28324-2 1-405).
T9 sequence: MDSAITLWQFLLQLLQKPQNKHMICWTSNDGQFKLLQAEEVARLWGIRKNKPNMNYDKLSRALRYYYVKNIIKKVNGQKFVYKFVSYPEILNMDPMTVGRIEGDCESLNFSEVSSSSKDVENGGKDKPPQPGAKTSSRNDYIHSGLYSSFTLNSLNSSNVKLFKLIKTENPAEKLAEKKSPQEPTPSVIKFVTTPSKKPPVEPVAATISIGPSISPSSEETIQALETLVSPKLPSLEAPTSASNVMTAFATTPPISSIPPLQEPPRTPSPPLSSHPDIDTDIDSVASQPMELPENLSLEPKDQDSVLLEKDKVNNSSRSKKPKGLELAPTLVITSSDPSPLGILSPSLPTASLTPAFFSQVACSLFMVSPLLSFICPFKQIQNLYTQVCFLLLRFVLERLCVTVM
Particulars: protein: recombinant; tags: N-terminal GST; dsDNA, one strand shown. The method, boiled down:
as §1

The target of experiment [16] is T10, ETV2 (Homo sapiens, UniProt O00321 1-342).
T10 sequence: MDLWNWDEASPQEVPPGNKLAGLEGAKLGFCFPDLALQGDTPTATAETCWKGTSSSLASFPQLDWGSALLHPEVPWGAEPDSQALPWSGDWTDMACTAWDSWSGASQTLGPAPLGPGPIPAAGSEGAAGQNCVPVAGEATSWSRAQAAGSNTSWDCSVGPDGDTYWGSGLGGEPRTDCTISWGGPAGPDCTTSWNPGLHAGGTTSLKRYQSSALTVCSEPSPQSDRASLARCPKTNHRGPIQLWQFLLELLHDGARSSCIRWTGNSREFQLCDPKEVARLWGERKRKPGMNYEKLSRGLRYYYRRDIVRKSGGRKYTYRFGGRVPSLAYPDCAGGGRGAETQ
Particulars: protein: recombinant; tags: N-terminal GST; dsDNA, one strand shown. A digest of the protocol: as §1

The target in experiment [17] is T11, ELF3 (Homo sapiens, UniProt P78545 1-371).
T11 sequence: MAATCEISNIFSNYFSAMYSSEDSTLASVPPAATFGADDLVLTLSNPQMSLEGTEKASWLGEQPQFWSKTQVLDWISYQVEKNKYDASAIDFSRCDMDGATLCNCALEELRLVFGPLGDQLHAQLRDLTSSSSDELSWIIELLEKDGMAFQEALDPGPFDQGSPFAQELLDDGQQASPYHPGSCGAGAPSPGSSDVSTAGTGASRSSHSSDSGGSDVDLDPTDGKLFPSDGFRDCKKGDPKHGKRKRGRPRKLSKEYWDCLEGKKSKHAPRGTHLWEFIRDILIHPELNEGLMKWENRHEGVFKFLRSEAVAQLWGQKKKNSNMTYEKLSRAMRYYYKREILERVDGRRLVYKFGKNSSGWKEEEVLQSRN
The note with it: protein: recombinant; tags: N-terminal GST; dsDNA, one strand shown. A digest of the protocol:
as §1

Experiment [18] addresses CRX (Homo sapiens, UniProt O43186 1-299). Particulars: protein: recombinant; tags: N-terminal GST; dsDNA, one strand shown. A digest of the protocol: as §1
Experiment [19] deals with ETV1 (Homo sapiens, UniProt P50549 1-477). Particulars: protein: recombinant; tags: N-terminal GST; dsDNA, one strand shown. The method, boiled down: as §1
Sequence of ETV1 (P50549 whole entry): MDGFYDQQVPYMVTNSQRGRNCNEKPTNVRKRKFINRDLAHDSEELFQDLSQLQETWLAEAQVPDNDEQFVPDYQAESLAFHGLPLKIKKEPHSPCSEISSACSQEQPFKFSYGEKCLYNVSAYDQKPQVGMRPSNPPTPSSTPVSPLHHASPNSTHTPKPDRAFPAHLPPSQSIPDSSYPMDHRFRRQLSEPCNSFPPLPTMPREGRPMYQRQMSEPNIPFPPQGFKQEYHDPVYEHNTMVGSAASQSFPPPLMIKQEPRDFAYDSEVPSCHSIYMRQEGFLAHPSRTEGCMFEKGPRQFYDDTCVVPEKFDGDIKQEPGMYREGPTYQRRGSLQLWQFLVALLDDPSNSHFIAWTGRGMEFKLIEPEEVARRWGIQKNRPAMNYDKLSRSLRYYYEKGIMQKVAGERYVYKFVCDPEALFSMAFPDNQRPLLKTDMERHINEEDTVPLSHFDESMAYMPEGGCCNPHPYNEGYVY

Sequence of ELF4 (Q99607 whole entry): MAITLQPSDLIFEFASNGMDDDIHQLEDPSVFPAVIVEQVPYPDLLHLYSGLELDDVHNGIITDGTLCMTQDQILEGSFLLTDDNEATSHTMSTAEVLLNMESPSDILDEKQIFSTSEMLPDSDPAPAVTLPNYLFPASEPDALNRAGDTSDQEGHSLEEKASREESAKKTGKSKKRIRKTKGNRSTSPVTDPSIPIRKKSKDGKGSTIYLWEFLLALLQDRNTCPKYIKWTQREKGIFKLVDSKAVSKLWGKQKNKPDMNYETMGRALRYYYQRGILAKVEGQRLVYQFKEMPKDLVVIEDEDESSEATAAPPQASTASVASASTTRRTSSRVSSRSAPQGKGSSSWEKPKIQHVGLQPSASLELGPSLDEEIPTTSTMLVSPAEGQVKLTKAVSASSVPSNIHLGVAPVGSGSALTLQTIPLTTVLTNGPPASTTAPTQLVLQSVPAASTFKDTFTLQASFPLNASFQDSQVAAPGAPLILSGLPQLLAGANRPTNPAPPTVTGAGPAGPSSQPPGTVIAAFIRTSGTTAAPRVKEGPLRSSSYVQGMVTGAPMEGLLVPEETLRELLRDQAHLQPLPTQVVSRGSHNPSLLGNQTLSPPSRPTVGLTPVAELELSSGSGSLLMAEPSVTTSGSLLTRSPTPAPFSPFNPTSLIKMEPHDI
Sequence of SPIB (Q01892 whole entry): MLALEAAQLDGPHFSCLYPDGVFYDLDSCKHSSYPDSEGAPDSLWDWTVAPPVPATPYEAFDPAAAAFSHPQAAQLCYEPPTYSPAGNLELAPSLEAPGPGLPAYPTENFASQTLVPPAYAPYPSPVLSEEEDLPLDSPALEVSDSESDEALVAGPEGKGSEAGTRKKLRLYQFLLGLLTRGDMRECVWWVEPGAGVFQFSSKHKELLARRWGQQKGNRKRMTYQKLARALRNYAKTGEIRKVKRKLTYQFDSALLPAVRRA
Sequence of ETV5 (P41161 whole entry): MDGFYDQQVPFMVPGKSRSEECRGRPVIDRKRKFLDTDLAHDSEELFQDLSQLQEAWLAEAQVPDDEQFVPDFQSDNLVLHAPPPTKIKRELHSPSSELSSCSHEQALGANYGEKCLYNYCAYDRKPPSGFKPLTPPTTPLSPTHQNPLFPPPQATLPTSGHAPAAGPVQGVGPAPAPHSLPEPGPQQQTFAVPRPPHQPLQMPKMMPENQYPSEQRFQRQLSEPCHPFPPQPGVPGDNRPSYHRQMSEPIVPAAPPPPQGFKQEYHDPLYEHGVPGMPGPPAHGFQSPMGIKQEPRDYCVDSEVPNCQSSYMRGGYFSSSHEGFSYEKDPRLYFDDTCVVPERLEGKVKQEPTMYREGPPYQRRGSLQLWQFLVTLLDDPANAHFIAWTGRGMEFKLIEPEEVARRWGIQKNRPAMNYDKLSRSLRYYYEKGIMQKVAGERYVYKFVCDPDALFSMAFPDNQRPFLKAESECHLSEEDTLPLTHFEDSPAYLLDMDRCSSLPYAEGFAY
Sequence of CRX (O43186 whole entry): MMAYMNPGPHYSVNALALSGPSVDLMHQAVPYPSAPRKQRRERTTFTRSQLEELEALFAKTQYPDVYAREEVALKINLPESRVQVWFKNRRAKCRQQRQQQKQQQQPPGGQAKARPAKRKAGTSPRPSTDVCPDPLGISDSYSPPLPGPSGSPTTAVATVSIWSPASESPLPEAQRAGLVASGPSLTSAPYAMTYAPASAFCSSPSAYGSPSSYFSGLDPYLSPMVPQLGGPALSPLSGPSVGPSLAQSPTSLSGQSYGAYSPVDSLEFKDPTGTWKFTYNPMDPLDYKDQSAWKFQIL
Sequence of ELF1 (P32519 whole entry): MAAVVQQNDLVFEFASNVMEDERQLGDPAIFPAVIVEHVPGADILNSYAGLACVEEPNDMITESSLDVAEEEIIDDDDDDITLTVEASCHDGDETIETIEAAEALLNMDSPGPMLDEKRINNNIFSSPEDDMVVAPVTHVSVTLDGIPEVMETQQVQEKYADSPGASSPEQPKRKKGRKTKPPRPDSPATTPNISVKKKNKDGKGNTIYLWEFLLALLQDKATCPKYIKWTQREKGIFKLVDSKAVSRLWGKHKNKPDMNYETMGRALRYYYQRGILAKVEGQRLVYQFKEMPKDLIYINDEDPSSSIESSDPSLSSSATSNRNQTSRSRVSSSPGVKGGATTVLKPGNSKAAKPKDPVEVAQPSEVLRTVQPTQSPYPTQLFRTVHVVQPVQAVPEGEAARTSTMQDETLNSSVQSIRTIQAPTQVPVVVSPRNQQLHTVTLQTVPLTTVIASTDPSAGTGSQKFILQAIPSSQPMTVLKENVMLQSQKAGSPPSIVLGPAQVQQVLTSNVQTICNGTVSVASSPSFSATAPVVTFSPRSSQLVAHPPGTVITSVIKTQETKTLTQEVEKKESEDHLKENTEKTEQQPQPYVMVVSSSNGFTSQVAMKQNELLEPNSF
Sequence of HSF1 (Q00613 whole entry): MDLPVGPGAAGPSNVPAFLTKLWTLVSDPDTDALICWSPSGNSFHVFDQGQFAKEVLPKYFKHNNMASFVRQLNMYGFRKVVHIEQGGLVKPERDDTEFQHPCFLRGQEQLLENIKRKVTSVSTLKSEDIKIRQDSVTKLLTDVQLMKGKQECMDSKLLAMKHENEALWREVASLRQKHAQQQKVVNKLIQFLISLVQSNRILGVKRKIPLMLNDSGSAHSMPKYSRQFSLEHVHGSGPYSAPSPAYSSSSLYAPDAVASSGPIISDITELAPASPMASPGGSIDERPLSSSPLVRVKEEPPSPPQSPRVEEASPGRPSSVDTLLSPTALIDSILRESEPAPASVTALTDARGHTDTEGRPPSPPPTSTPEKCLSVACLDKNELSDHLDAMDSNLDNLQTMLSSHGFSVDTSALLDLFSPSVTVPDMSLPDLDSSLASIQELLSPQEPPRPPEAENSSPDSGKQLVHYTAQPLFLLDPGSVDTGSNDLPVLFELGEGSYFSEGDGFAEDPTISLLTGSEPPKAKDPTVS

On to AAATGG, for which the binding signal in experiment [1] was 1.52 fold enrichment (6-mer frequency, TF over GST control); in [2] it was 1.42 fold enrichment (6-mer frequency, TF over GST control); in experiment [3], 1.49 fold enrichment (6-mer frequency, TF over GST control); in experiment [4], 1.56 fold enrichment (6-mer frequency, TF over GST control); in experiment [5], 1.49 fold enrichment (6-mer frequency, TF over GST control); in experiment [6] it was 1.55 fold enrichment (6-mer frequency, TF over GST control). Besides, the binding signal is 1.59 fold enrichment (6-mer frequency, TF over GST control) in experiment [7]; 1.43 fold enrichment (6-mer frequency, TF over GST control) in [8]; 1.47 fold enrichment (6-mer frequency, TF over GST control) in experiment [9]; 1.42 fold enrichment (6-mer frequency, TF over GST control) in experiment [10]; 1.56 fold enrichment (6-mer frequency, TF over GST control) in [11]; 1.27 fold enrichment (6-mer frequency, TF over GST control) in [12]. Also, the binding signal in experiment [13] was 1.51 fold enrichment (6-mer frequency, TF over GST control); in experiment [14] it was 1.49 fold enrichment (6-mer frequency, TF over GST control); in experiment [15], 1.5 fold enrichment (6-mer frequency, TF over GST control); in experiment [16], 1.47 fold enrichment (6-mer frequency, TF over GST control); in experiment [17] it was 1.48 fold enrichment (6-mer frequency, TF over GST control); in [18], 1.22 fold enrichment (6-mer frequency, TF over GST control). The binding signal in experiment [19] was 1.5 fold enrichment (6-mer frequency, TF over GST control).
